Results as given in PubChem BioAssay (EPA / NIEHS).
Records with an inconclusive call do not appear. Activity calls are given as the source filed them. Rule for the calls: active = hit-call score of the fitted dose curve at least 0.9, where 1 is the maximum; inconclusive = response in the unintended direction; inactive = score below 0.9.

Assay: CLD_ACTIN_24hr: CellzDirect (CLD) Gene Expression Assay for Baseline Control (Actin) at 24 hours (AID 2283670)
Method: CLD_24hr is a cell-based, multiplexed-readout assay that uses hepatocyte, a human liver primary cell, with measurements taken at 24 hours after chemical dosing in a 96-well plate.CLD_ACTIN_24hr is one of 16 assay component(s) measured or calculated from the CLD_24hr assay. It is designed to make measurements of mRNA induction, a form of inducible reporter, as detected with chemiluminescence signals by Quantitative Nuclease Protection Assay (qNPA) technology.Data from the assay component CLD_ACTIN_24hr was analyzed at the endpoint, CLD_ACTIN_24hr, in the positive analysis fitting direction relative to DMSO as the negative control and baseline of activity. Using a type of inducible reporter, gain-of-signal activity can be used to understand changes in the reporter gene as they relate to the gene ACTA1. Furthermore, this assay endpoint can be referred to as a secondary readout, because this assay has produced multiple assay endpoints where this one serves a background control function. To generalize the intended target to other relatable targets, this assay endpoint is annotated to the background measurement intended target family, where subfamily is baseline control.
Human hepatocyte cultures were treated daily for two consecutive days with fresh dosing solutions containing appropriate concentrations of the 320 ToxCast chemicals (chemical identities were blinded to CellzDirect and other ToxCast collaborators), vehicle control (0.2% DMSO), and positive control inducers as summarized in Table 1. Due to the large number of treatment groups and chemicals examined, the ToxCast chemicals were divided into two groups (spanning two independent cultures of hepatocytes from separate donor preparations (Hu778: ToxCast plates 1 and 2; Hu776: ToxCast plates 3 and 4). Each preparation of human hepatocyte cultures was treated with respective vehicle control, medium only control, set of six positive controls/reference chemicals for the five hepatic receptor pathways, and a subset of eight of the ToxCast chemicals (indoxacarb, pyrithiobac-sodium, norflurazon, cyhalofop-butyl, methomyl, thiram, acetochlor, and propiconazole). These replicate data, coupled with internal replicates designed within the blinded ToxCast chemical library, provided additional data to evaluate interindividual differences between hepatocyte preparations and their potential impact on chemical profiles.Cell morphology and integrity were evaluated using phase-contrast microscopy as an indicator of hepatocyte cell health (Tyson & Green, 1987). Cultures for each treatment group (i.e., media, vehicle [0.2% DMSO], positive control inducers [multiple concentrations], and the ToxCast chemicals [multiple concentrations]) were observed and cell morphology was assessed relative to vehicle control cultures at each harvest time point (0, 6, 24, or 48 h). […] Images were evaluated at the conclusion of the study to assess changes in cell integrity and account for the effects of chemical exposure on uncharacteristic changes in concentration-dependent gene expression profiles. The results from these determinations of apparent cytotoxicity were annotated (yes/no) alongside the corresponding qNPA data for reference.At the conclusion of each treatment period, hepatocyte cultures (96-well) were washed with 1 volume of HBSS, lysed by addition of 25 ul ArrayPlate lysis buffer (HTG, Tucson, AZ), and 70 ul/well of Denaturation Oil, denatured by incubation at 95C for 10 min, and frozen at approximately -70C until analysis by nuclease protection assay (qNPA) (Roberts et al., 2007). For qNPA analysis, cell lysates were thawed at 50C for approximately 30 min, qNPA probes were added, and samples were incubated at 95C for 10 min to begin the detection process by denaturing the target RNA, dissociating the duplexes and secondary structure hybridization. At the conclusion of the hybridization period, S1 nuclease reagent was added to each sample to digest all nonprotected nucleotides at 50C for 60-90 min. […]

SMILES | outcome
CCCCC(CC)COC(=O)c1ccccc1C(=O)OCC(CC)CCCC (stereo unspecified) | inactive
Cc1ccc(-c2c(Cl)nc(C#N)n2S(=O)(=O)N(C)C)cc1 | inactive
N#Cc1nn(-c2c(Cl)cc(C(F)(F)F)cc2Cl)c(N)c1S(=O)C(F)(F)F (stereo unspecified) | inactive
Oc1ccccc1-c1ccccc1 | inactive
COc1cnc(OC)n2nc(NS(=O)(=O)c3c(OCC(F)F)cccc3C(F)(F)F)nc12 | inactive
CS/C(C)=N/OC(=O)N(C)SN(C)C(=O)O/N=C(\C)SC | inactive
N#CC(CCc1ccc(Cl)cc1)(Cn1cncn1)c1ccccc1 (stereo unspecified) | inactive
CCCCNC(=O)OCC#CI | inactive
Cc1c(F)c(F)c(COC(=O)C2C(/C=C(\Cl)C(F)(F)F)C2(C)C)c(F)c1F (stereo unspecified) | inactive
CCCCNC(=O)n1c(NC(=O)OC)nc2ccccc21 | inactive
CC(Oc1ccc(Cl)cc1Cl)C(=O)O (stereo unspecified) | inactive
CCCC1COC(Cn2cncn2)(c2ccc(Cl)cc2Cl)O1 (stereo unspecified) | inactive
CCNc1nc(Cl)nc(NCC)n1 | inactive
CNC(=S)S | inactive
CNC(=O)ON=CC(C)(C)SC | inactive
COC(=O)C(C)Oc1ccc(Oc2ccc(Cl)cc2Cl)cc1 (stereo unspecified) | inactive

SMILES | outcome
COC(=O)N(OC)c1ccccc1COc1ccn(-c2ccc(Cl)cc2)n1 | inactive
COc1nc(NC(C)C)nc(NC(C)C)n1 | inactive
COc1nc(C)nc(NC(=O)NS(=O)(=O)c2ccccc2Cl)n1 | inactive
CCNc1nc(Cl)nc(NC(C)C)n1 | inactive
CCc1nn(C)c(C(=O)NCc2ccc(C(C)(C)C)cc2)c1Cl | inactive
COC(=O)c1ccccc1C(=O)OC | inactive
CCCCOC(=O)c1ccccc1C(=O)OCCCC | inactive
CC(C)C1(C)N=C(c2nc3ccccc3cc2C(=O)O)NC1=O (stereo unspecified) | inactive
C=CCC1=C(C)C(OC(=O)C2C(C=C(C)C)C2(C)C)CC1=O (stereo unspecified) | inactive
C=CC1(C)OC(=O)N(c2cc(Cl)cc(Cl)c2)C1=O (stereo unspecified) | inactive
OC(c1ccc(Cl)cc1)(c1cncnc1)c1ccccc1Cl (stereo unspecified) | inactive
CC(C)(C)c1ccc(CSc2cnn(C(C)(C)C)c(=O)c2Cl)cc1 | inactive
COC(=O)C=C(C)OP(=O)(OC)OC | inactive
N#Cc1cc(Br)c(O)c(Br)c1 | inactive
CN(C)C(=S)SSC(=S)N(C)C | inactive
